{
  "source": "PubChem BioAssay (NCATS)",
  "note": "Results filed as inconclusive are left out. Entries that show only a call come without a potency. Active and inactive are the calls of the source. Calls follow the shape of the dose curve; as a rule, active = well fitted curve in the direction sought with a large enough effect; inconclusive = small, poorly fitted or top-dose-only effect, or another doubt; inactive = no such curve, though single readings can be large; an effect the other way counts as inactive or inconclusive. Potency is read from the fitted curve at half-maximal effect.",
  "data": [
    {"test": "MultiTox-Fluor Cytotoxicity Assay - LYMP1-002 - Dead Cells (AID 960); also: nearly all actives have a fitted effect of over 60% in size", "conditions": "LYMP1-002 lymphoblastoid cells, dead-cell protease fluorescence; series mostly up to 46.1 µM", "method_in_brief": "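Dead-cell fluorescence (Ex/Em 485/520) after 16 h compound exposure at 37 C of LYMP1-002 lymphoblastoid cells in complete medium; AC50 by Hill equation, with data scaled between DMSO and 15 uM tetraoctylammonium bromide.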", "values": [
      {"smiles": "Nc1ccc([N+](=O)[O-])cc1O", "Potency": "inactive"},
      {"smiles": "O=C1CN(/N=C/c2ccc([N+](=O)[O-])o2)C(=O)N1", "Potency": "inactive"},
      {"smiles": "Nc1nc2ccc([N+](=O)[O-])cc2s1", "Potency": "inactive"},
      {"smiles": "CN(C)CCC(c1ccc(Cl)cc1)c1ccccn1", "note": "(stereo not drawn)", "Potency": "inactive"},
      {"smiles": "CCCCCCCCCCCCCCCCCC(=O)O", "Potency": "inactive"},
      {"smiles": "Nc1ccc(O)c(C(=O)O)c1", "Potency": "inactive"},
      {"smiles": "c1ccc2sc(SSc3nc4ccccc4s3)nc2c1", "Potency": "inactive"},
      {"smiles": "O=c1cc(-c2ccccc2)oc2ccccc12", "Potency": "inactive"},
      {"smiles": "CN(C)c1ccc(C(=C2C=CC(=[N+](C)C)C=C2)c2ccccc2)cc1", "Potency": "1.58 µM (active)"},
      {"smiles": "CCCOC(=O)c1ccc(O)cc1", "Potency": "inactive"},
      {"smiles": "CC1(C)S[C@@H]2[C@H](NC(=O)[C@H](N)c3ccccc3)C(=O)N2[C@H]1C(=O)O", "Potency": "inactive"},
      {"smiles": "O=C(O)/C=C\\C(=O)O", "Potency": "inactive"},
      {"smiles": "CN1CCC[C@H]1c1cccnc1", "Potency": "inactive"},
      {"smiles": "CN(C)c1ccc(N=NS(=O)(=O)O)cc1", "Potency": "inactive"},
      {"smiles": "NCCO", "Potency": "inactive"},
      {"smiles": "S=c1[nH]c2ccccc2s1", "Potency": "inactive"}
    ]},
    {"test": "MultiTox-Fluor Cytotoxicity Assay - LYMP1-003 - Dead Cells (AID 961); also: nearly all actives have a fitted effect of over 70% in size", "conditions": "LYMP1-003 lymphoblastoid cells, dead-cell protease fluorescence; series mostly up to 92.2 µM", "method_in_brief": "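Dead-cell protease release, detected as bis-AAF-R110 fluorescence at 485/520 nm, was measured in LYMP1-003 cells after 16 h compound treatment at 37 C. AC50 values came from Hill-modeled qHTS curves normalized to DMSO (0%) and 15 uM tetraoctylammonium bromide (100%).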", "values": [
      {"smiles": "Nc1ccc([N+](=O)[O-])cc1O", "Potency": "inactive"},
      {"smiles": "O=C(O)c1cc(O)c(O)c(O)c1", "Potency": "inactive"},
      {"smiles": "O=C1CN(/N=C/c2ccc([N+](=O)[O-])o2)C(=O)N1", "Potency": "inactive"},
      {"smiles": "Nc1nc2ccc([N+](=O)[O-])cc2s1", "Potency": "inactive"},
      {"smiles": "Nc1ccc(O)c([N+](=O)[O-])c1", "Potency": "inactive"},
      {"smiles": "CN(C)CCC(c1ccc(Cl)cc1)c1ccccn1", "note": "(stereo not drawn)", "Potency": "inactive"},
      {"smiles": "CCCCCCCCCCCCCCCCCC(=O)O", "Potency": "inactive"},
      {"smiles": "Nc1ccc(O)c(C(=O)O)c1", "Potency": "inactive"},
      {"smiles": "c1ccc2sc(SSc3nc4ccccc4s3)nc2c1", "Potency": "inactive"},
      {"smiles": "O=c1cc(-c2ccccc2)oc2ccccc12", "Potency": "inactive"},
      {"smiles": "CN(C)c1ccc(C(=C2C=CC(=[N+](C)C)C=C2)c2ccccc2)cc1", "Potency": "2 µM (active)"},
      {"smiles": "CCCOC(=O)c1ccc(O)cc1", "Potency": "inactive"},
      {"smiles": "CC1(C)S[C@@H]2[C@H](NC(=O)[C@H](N)c3ccccc3)C(=O)N2[C@H]1C(=O)O", "Potency": "inactive"},
      {"smiles": "O=C(O)/C=C\\C(=O)O", "Potency": "inactive"},
      {"smiles": "N=C1N=C(N)c2cc3ccccc3cc21", "Potency": "39.8 µM (active)"},
      {"smiles": "CC(C)NCC(O)COc1cccc2ccccc12", "note": "(stereo not drawn)", "Potency": "inactive"},
      {"smiles": "CN1CCC[C@H]1c1cccnc1", "Potency": "inactive"},
      {"smiles": "COc1cc(CNC(=O)CCCC/C=C/C(C)C)ccc1O", "Potency": "inactive"},
      {"smiles": "CN(C)c1ccc(N=NS(=O)(=O)O)cc1", "Potency": "inactive"},
      {"smiles": "COc1cc(/C=C/C(=O)CC(=O)/C=C/c2ccc(O)c(OC)c2)ccc1O", "Potency": "50.1 µM (active)"},
      {"smiles": "NCCO", "Potency": "inactive"},
      {"smiles": "S=c1[nH]c2ccccc2s1", "Potency": "inactive"}
    ]}
  ]
}
